In all, about 5,500 compounds went through this assay and about 2,000 (36%) were called active. About 18% were inconclusive and are not listed. Cut-off read from the data, not from the text of the source: active = normalized growth mostly below about 0.91 (no sharp cut-off); inconclusive = no clear call, values can overlap the other calls; inactive = mostly above about 0.92. The list shows a part of the results.
Assay: chemical genetic growth profiling, strain panel (AID 1159580);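 note: tested at 20 µM; growth read once vehicle control cultures reached saturation at 30 °C; 1 = growth at the plate median or of vehicle wells; lower values mean less growth of the strain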
Conditions: growth OD
[1] = S. cerevisiae deletion strains, locus YHR030C, strain SLT2, stronger effect = lower value
[2] = S. cerevisiae deletion strains, locus YHR079C, strain IRE1, stronger effect = lower value
[3] = S. cerevisiae deletion strains, locus YJL095W, strain BCK1, stronger effect = lower value
[4] = S. cerevisiae deletion strains, locus YJR066W, strain TOR1, stronger effect = lower value
[5] = S. cerevisiae deletion strains, locus YLR113W, strain HOG1, stronger effect = lower value
[6] = S. cerevisiae deletion strains, locus YNL183C, strain NPR1, stronger effect = lower value
[7] = S. cerevisiae deletion strains, locus YOR231W, strain MKK1, stronger effect = lower value
[8] = S. cerevisiae deletion strains, locus YPL256C, strain CLN2, stronger effect = lower value
[9] = S. cerevisiae deletion strains, locus YDL101C, strain DUN1, stronger effect = lower value

Measured: normalized growth

O=C1CN=C(c2ccccc2Cl)c2cc([N+](=O)[O-])ccc2N1
inactive: [1] 0.869 | [2] 0.965 | [3] 0.981 | [4] 0.945 | [5] 0.963 | [6] 0.9 | [7] 0.962 | [8] 0.924

O=[N+]([O-])c1ccc(-c2csc(Nc3ccncc3)n2)cc1
inactive: S. cerevisiae deletion strains, locus YAR019C, strain CDC15, stronger effect = lower value 0.995 | S. cerevisiae deletion strains, locus YBL105C, strain PKC1, stronger effect = lower value 0.978 | S. cerevisiae deletion strains, locus YBR135W, strain CKS1, stronger effect = lower value 0.982 | S. cerevisiae deletion strains, locus YBR136W, strain MEC1, stronger effect = lower value 0.996 | S. cerevisiae deletion strains, locus YBR160W, strain CDC28, stronger effect = lower value 0.989 | S. cerevisiae deletion strains, locus YDL017W, strain CDC7, stronger effect = lower value 0.99 | S. cerevisiae deletion strains, locus YDL028C, strain MPS1, stronger effect = lower value 0.998 | [9] 0.99 | S. cerevisiae deletion strains, locus YDL108W, strain KIN28, stronger effect = lower value 0.979 | S. cerevisiae deletion strains, locus YDL132W, strain cdc53, stronger effect = lower value 0.982 | S. cerevisiae deletion strains, locus YDL214C, strain PRR2, stronger effect = lower value 0.941 | S. cerevisiae deletion strains, locus YDR052C, strain DBF4, stronger effect = lower value 0.992 | S. cerevisiae deletion strains, locus YDR054C, strain cdc34, stronger effect = lower value 0.977 | S. cerevisiae deletion strains, locus YDR226W, strain ADK1, stronger effect = lower value 0.985 | S. cerevisiae deletion strains, locus YDR477W, strain SNF1, stronger effect = lower value 0.992 | S. cerevisiae deletion strains, locus YER123W, strain YCK3, stronger effect = lower value 0.982 | S. cerevisiae deletion strains, locus YER133W, strain GLC7, stronger effect = lower value 0.987 | S. cerevisiae deletion strains, locus YFL009W, strain cdc4, stronger effect = lower value 0.981 | S. cerevisiae deletion strains, locus YFL029C, strain CAK1, stronger effect = lower value 1.01 | S. cerevisiae deletion strains, locus YFR003C, strain YPI1, stronger effect = lower value 0.98 | S. cerevisiae deletion strains, locus YFR019W, strain FAB1, stronger effect = lower value 0.984 | S. cerevisiae deletion strains, locus YFR028C, strain CDC14, stronger effect = lower value 0.996 | S. cerevisiae deletion strains, locus YGR040W, strain KSS1, stronger effect = lower value 0.978 | S. cerevisiae deletion strains, locus YGR052W, strain FMP48, stronger effect = lower value 1.01 | S. cerevisiae deletion strains, locus YGR092W, strain DBF2, stronger effect = lower value 0.908 | [1] 1 | [2] 1.01 | S. cerevisiae deletion strains, locus YHR082C, strain KSP1, stronger effect = lower value 1.08 | S. cerevisiae deletion strains, locus YHR205W, strain SCH9, stronger effect = lower value 0.923 | S. cerevisiae deletion strains, locus YIL147C, strain SLN1, stronger effect = lower value 0.991 | [3] 1.03 | S. cerevisiae deletion strains, locus YJL128C, strain PBS2, stronger effect = lower value 0.943 | S. cerevisiae deletion strains, locus YJL157C, strain FAR1, stronger effect = lower value 0.996 | S. cerevisiae deletion strains, locus YJR016C, strain ILV3, stronger effect = lower value 0.978 | S. cerevisiae deletion strains, locus YJR066W, strain TOR1 (second series), stronger effect = lower value 0.991 | [4] 0.968 | S. cerevisiae deletion strains, locus YKL048C, strain ELM1, stronger effect = lower value 0.976 | S. cerevisiae deletion strains, locus YKL067W, strain YNK1, stronger effect = lower value 0.941 | S. cerevisiae deletion strains, locus YKL101W, strain HSL1, stronger effect = lower value 0.98 | S. cerevisiae deletion strains, locus YKL193C, strain SDS22, stronger effect = lower value 0.988 | S. cerevisiae deletion strains, locus YKL203C, strain TOR2, stronger effect = lower value 1.07 | [5] 0.981 | S. cerevisiae deletion strains, locus YLR133W, strain CKI1, stronger effect = lower value 0.976 | S. cerevisiae deletion strains, locus YLR403W, strain SFP1, stronger effect = lower value 1.01 | S. cerevisiae deletion strains, locus YML070W, strain DAK1, stronger effect = lower value 0.991 | S. cerevisiae deletion strains, locus YMR001C, strain CDC5, stronger effect = lower value 0.993 | S. cerevisiae deletion strains, locus YMR205C, strain PFK2 (second series), stronger effect = lower value 0.973 | S. cerevisiae deletion strains, locus YMR277W, strain FCP1, stronger effect = lower value 0.989 | S. cerevisiae deletion strains, locus YNL006W, strain LST8, stronger effect = lower value 0.994 | S. cerevisiae deletion strains, locus YNL020C, strain ARK1, stronger effect = lower value 0.975 | S. cerevisiae deletion strains, locus YNL161W, strain CBK1, stronger effect = lower value 0.994 | [6] 1.02 | S. cerevisiae deletion strains, locus YNL207W, strain RIO2, stronger effect = lower value 0.984 | S. cerevisiae deletion strains, locus YNL222W, strain SSU72, stronger effect = lower value 0.996 | S. cerevisiae deletion strains, locus YNL307C, strain MCK1 (second series), stronger effect = lower value 0.976 | S. cerevisiae deletion strains, locus YOL078W, strain AVO1, stronger effect = lower value 0.986 | S. cerevisiae deletion strains, locus YOL136C, strain PFK27, stronger effect = lower value 0.979 | S. cerevisiae deletion strains, locus YOR061W, strain CKA2, stronger effect = lower value 0.957 | S. cerevisiae deletion strains, locus YOR119C, strain RIO1, stronger effect = lower value 1.01 | [7] 0.97 | S. cerevisiae deletion strains, locus YOR329C, strain SCD5, stronger effect = lower value 0.992 | S. cerevisiae deletion strains, locus YPL031C, strain PHO85, stronger effect = lower value 0.98 | S. cerevisiae deletion strains, locus YPL153C, strain RAD53, stronger effect = lower value 1 | S. cerevisiae deletion strains, locus YPL204W, strain HRR25, stronger effect = lower value 0.982 | S. cerevisiae deletion strains, locus YPL209C, strain IPL1, stronger effect = lower value 0.991 | [8] 1.03 | S. cerevisiae deletion strains, locus YPR025C, strain CCL1, stronger effect = lower value 0.985 | S. cerevisiae deletion strains, locus YPR106W, strain ISR1, stronger effect = lower value 0.98 | S. cerevisiae deletion strains, locus YPR111W, strain DBF20, stronger effect = lower value 0.969 | S. cerevisiae deletion strains, strain NNK1, stronger effect = lower value 0.996 | S. cerevisiae deletion strains, strain TSCII, stronger effect = lower value 1

O=[N+]([O-])c1cccc(-c2csc(Nc3ccccc3Cl)n2)c1
active: [1] 0.418 | S. cerevisiae deletion strains, locus YJR075W, strain HOC1, stronger effect = lower value 0.88 | S. cerevisiae deletion strains, locus YKL190W, strain CNB1, stronger effect = lower value 0.907 | S. cerevisiae deletion strains, locus YLR039C, strain RIC1, stronger effect = lower value 0.6 | S. cerevisiae deletion strains, locus YLR085C, strain ARP6, stronger effect = lower value 0.571 | S. cerevisiae deletion strains, locus YLR262C, strain YPT6, stronger effect = lower value 0.727 | S. cerevisiae deletion strains, locus YML094W, strain GIM5, stronger effect = lower value 0.818 | S. cerevisiae deletion strains, locus YNL298W, strain CLA4 (second series), stronger effect = lower value 0.82 | S. cerevisiae deletion strains, locus YNR030W, strain Alg12, stronger effect = lower value 0.811 | S. cerevisiae deletion strains, locus YOL006C, strain TOP1, stronger effect = lower value 0.638 | S. cerevisiae deletion strains, locus YPL055C, strain LGE1, stronger effect = lower value 0.715 | S. cerevisiae deletion strains, locus YPL241C, strain CIN2, stronger effect = lower value 0.82
inactive: S. cerevisiae deletion strains, locus YAL013W, strain DEP1, stronger effect = lower value 0.94 | S. cerevisiae deletion strains, locus YBR229C, strain ROT2, stronger effect = lower value 0.966 | [9] 0.978 | S. cerevisiae deletion strains, locus YDR150W, strain NUM1, stronger effect = lower value 0.934 | S. cerevisiae deletion strains, locus YEL061C, strain CIN8, stronger effect = lower value 0.929 | S. cerevisiae deletion strains, locus YGR078C, strain PAC10, stronger effect = lower value 0.938 | S. cerevisiae deletion strains, locus YGR229C, strain SMI1, stronger effect = lower value 0.959 | S. cerevisiae deletion strains, locus YHR087W, strain rtc3, stronger effect = lower value 0.955 | S. cerevisiae deletion strains, locus YJL187C, strain SWE1, stronger effect = lower value 1.01 | S. cerevisiae deletion strains, locus YJR043C, strain POL32, stronger effect = lower value 0.979 | S. cerevisiae deletion strains, locus YLR058C, strain SHM2 (second series), stronger effect = lower value 0.964 | S. cerevisiae deletion strains, locus YMR219W, strain ESC1, stronger effect = lower value 0.964 | S. cerevisiae deletion strains, locus YMR263W, strain SAP30, stronger effect = lower value 0.945 | S. cerevisiae deletion strains, locus YNL153C, strain GIM3, stronger effect = lower value 0.972 | S. cerevisiae deletion strains, locus YNL322C, strain KRE1, stronger effect = lower value 0.977 | S. cerevisiae deletion strains, locus YPR135W, strain CTF4, stronger effect = lower value 0.795 | S. cerevisiae strains, strain wild type, stronger effect = lower value 0.915
